What all share (test): NCI-60 one-dose screen, 48 h (100 = growth as untreated, 0 = no growth, -100 = all killed)
The subject of assay [1] is HCT-15 colon. The note with it: 10 µM unless noted.
Assay [2] concerns HT29 colon. The note with it: 10 µM unless noted.
Assay [3] has as its system SNB-75 CNS. The following applies: 10 µM unless noted.
Assay [4] concerns SNB-19 CNS. The following applies: 10 µM unless noted.
The subject of assay [5] is U251 CNS. The note with it: 10 µM unless noted.
Assay [6] has as its system PC-3 prostate. The following applies: 10 µM unless noted.
In assay [7] the test system is SK-MEL-5 melanoma. The following applies: 10 µM unless noted.
The test system of assay [8] is UACC-62 melanoma. The note with it: 10 µM unless noted.
The subject of assay [9] is LOX IMVI melanoma. The note with it: 10 µM unless noted.
Assay [10] deals with SK-MEL-28 melanoma. The note with it: 10 µM unless noted.
Assay [11] concerns SK-MEL-2 melanoma. The following applies: 10 µM unless noted.
The subject of assay [12] is EKVX NSCLC. The following applies: 10 µM unless noted.
For assay [13], the system named is SN12C renal. The following applies: 10 µM unless noted.
The subject of assay [14] is UO-31 renal. The note with it: 10 µM unless noted.
Assay [15] concerns TK-10 renal. The following applies: 10 µM unless noted.
Assay [16] has as its system ACHN renal. The note with it: 10 µM unless noted.
The subject of assay [17] is CAKI-1 renal. The note with it: 10 µM.
For assay [18], the system named is CCRF-CEM leukemia. The following applies: 10 µM unless noted.
Assay [19] concerns MOLT-4 leukemia. The following applies: 10 µM unless noted.

This is part of a sample that, as a whole, favours compounds with a hit. Of some 83,000 tested, about 20% had one in any assay.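 Single-concentration screen, 48 h exposure, 96-well plates. Endpoint: percent growth. Below 10 = active.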 Values without a mark were called inactive. Calls of active or inactive are those of the source.

Turning to `COc1ccccc1/C=C/C(=O)c1nnn(-c2ccc(C(=O)O)cc2)c1C`, the growth in [1] was 71.6%; in assay [2], 106%; in assay [3], 89.1%; in [4], 87.9%; in assay [5], 86.4%; in [6], 93.2%. The growth in assay [7] is 95.7%; in assay [8], 79.7%; in assay [9] it was 66.1%; in [10] it was 97.3%; in [11], 98.6%; in assay [12] it was 87.2%. In addition, the growth was 84.1% in [13]; 87.6% in assay [14]; 117% in assay [15]; 94% in assay [16]; 96% in [17]; 63.9% in assay [18]. Further, in assay [19], the growth was 94.4%.
`CNC(=O)c1c(NC(=O)c2ccc(F)cc2F)sc2c1CCC(=O)C2`: the growth in assay [1] was -2.45% (active); in assay [2], 12.8%; in [3], 4.82% (active); in assay [4], 19.1%; in [5], 12.6%; in [6] it was 11.7%. The growth in assay [7] was -64.9% (active); in [8], -25.5% (active); in assay [9], 14.5%; in assay [10], 30.2%; in assay [11], -4.48% (active); in assay [12], 14.5%. The growth in [13] was 17.5%; in [14] it was -94% (active); in assay [15] it was 38.7%; in assay [16] it was 1.41% (active); in assay [17] it was -3.18% (active); in assay [18] it was 4.01% (active). Moreover, in assay [19], the growth was 2.03% (active).
Regarding `NC(=O)C(=Cc1ccc(Cl)cc1)C(N)=O`, the growth in assay [1] was 36.6%; in [2], 77.4%; in assay [3] it was 62.4%; in [4], 77.9%; in [5], 68.7%; in assay [6], 70.4%. The growth in assay [7] is 95.4%; in assay [8], 85.3%; in [9], 57.4%; in assay [10], 70%; in assay [11] it was 87.3%; in assay [12] it was 59.8%. Besides, the growth was 45.3% in assay [13]; 57.6% in assay [14]; 67.9% in assay [15]; 59.4% in [16]; 49.2% in assay [17]; 57% in assay [18]. Further, the growth in assay [19] is 74.6%.
As for `COc1ccccc1/C=C/C=N/NC1=NC2C(S1)N(C)C(=O)N2c1ccccc1` (stereo not drawn), the growth in assay [1] is 12.1%; in assay [2], 15.9%; in [3] it was 18.3%; in assay [4], 22.7%; in assay [5] it was 23.5%; in assay [6] it was 26.9%. For the same compound, the growth in assay [7] is -12.6% (active); in assay [8] it was 33%; in [9], -0.484% (active); in assay [10] it was 60.3%; in assay [11] it was 67.6%; in [12], 39.4%. The growth in [13] was 20.6%; in [14], 35.9%; in assay [15], 68.6%; in [16] it was 24.7%; in assay [17] it was 46.4%; in assay [18], 14.3%. The growth in assay [19] was 4.1% (active).
In the case of `CCOc1c(C#N)c(Nc2ccc(S(N)(=O)=O)cc2)c(C#N)c2nnc(C)n12`, the growth in assay [1] is 105%; in assay [2] it was 107%; in assay [3], 91%; in [4] it was 101%; in assay [5], 108%; in [6] it was 85.4%. Moreover, the growth in [7] was 97.8%; in assay [8], 91.8%; in assay [9], 95.6%; in assay [10] it was 110%; in [11] it was 101%; in assay [12], 90.5%. In addition, the growth was 98.1% in assay [13]; 78.4% in assay [14]; 125% in assay [15]; 90.2% in assay [16]; 88.7% in [17]; 104% in [18]. Also, in assay [19], the growth is 104%.
Consider `c1ccc(-c2n(Cc3ccc4ccccc4c3)c3c4ccccc4c4ccccc4c3[n+]2Cc2ccc3ccccc3c2)cc1`, for which the growth in assay [1] is -76.7% (active); in assay [2] it was -67.2% (active); in assay [3], -54.3% (active); in assay [4] it was -88.5% (active); in assay [5], -78.7% (active); in [6], -78.6% (active). Further, the growth in assay [7] is -98.5% (active); in [8], -87.6% (active); in assay [9] it was -86.2% (active); in assay [10], -87.3% (active); in assay [11], -68.3% (active); in assay [12] it was -90.2% (active). The growth in assay [13] is -83.7% (active); in [14], -88% (active); in assay [15] it was -76.6% (active); in [16], -93.3% (active); in assay [17], -92.5% (active); in [18], -18.9% (active). Besides, in [19], the growth is -56% (active).
Consider `N/C(=N\OC(=O)CSc1nc2ccccc2s1)c1ccc(Cl)cc1`, for which the growth in assay [1] is 101%; in [2], 103%; in [3] it was 88.7%; in assay [4], 99.4%; in assay [5] it was 96.8%; in [6], 99.9%. The growth is 100% in [7]; 87.8% in [8]; 99.7% in [9]; 106% in assay [10]; 101% in assay [11]; 86.6% in assay [12]. Moreover, the growth in assay [13] is 102%; in assay [14] it was 76.6%; in [15], 127%; in assay [16] it was 91.4%; in assay [17], 83.4%; in [18], 102%. Also, the growth in assay [19] is 96.7%.

The record behind these values is PubChem BioAssay (NCI).
